CBX7 inh – CBX7 inhibition, primary AlphaScreen; O95931; AlphaScreen His6-CBX7 / biotin-H3K27me3 peptide binding; hits give low values; normalised signal (fraction of DMSO) (concentration not given with the values); 66,000 tested, 1.1% active; AID 1224903; in the data active = normalised signal below about 0.5
Target sequence (O95931 whole entry, looked up): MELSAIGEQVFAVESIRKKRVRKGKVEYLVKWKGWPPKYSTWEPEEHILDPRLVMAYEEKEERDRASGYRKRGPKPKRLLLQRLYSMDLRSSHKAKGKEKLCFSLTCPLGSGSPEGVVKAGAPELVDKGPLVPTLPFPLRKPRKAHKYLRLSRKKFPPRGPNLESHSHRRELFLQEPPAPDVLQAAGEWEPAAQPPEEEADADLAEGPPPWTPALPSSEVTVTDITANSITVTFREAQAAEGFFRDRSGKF
* = called active by the depositor; ! = a repeat was not active. This excerpt belongs to a sample that is enriched for hits.

SMILES	CBX7 inh
COC(=O)c1c[nH]n2c(NC3CCCC3)c(-c3cccc(OC)c3)nc12	0.38*
Cc1ccc(OCCN2CCN(c3ccc(C)c(C)c3)CC2)cc1	0.4*
CC(C)c1ccc2oc(-c3ccc(NC(=O)c4ncn[nH]4)cc3)nc2c1	0.026*
CCCn1cnc2cc(NCc3cccc(Br)c3)ccc21	0.33*
COc1cccc(-c2nn(C)c3sc(C(=O)N4CCCCC4C)cc23)c1 (stereo unspecified)	1
Cn1cnc(S(=O)(=O)NCc2ccccc2)c1	1
Cc1ccc(-c2nc3ccccc3o2)cc1NC(=O)COc1ccc(C(C)C)cc1	0.96
CC1CCCCN1S(=O)(=O)c1ccc(C(=O)Nc2nnc(C3CC3)o2)cc1 (stereo unspecified)	0.00088*
COC(=O)c1ccc(Nc2nc(N3CCN(C)CC3)c3ccccc3n2)cc1	1
O=C(Nc1ccccc1C(F)(F)F)c1cc(-c2ccc3c(c2)OCO3)on1	1.2
CC(=O)Nc1ccc(Nc2nc(-c3sc(C)nc3C)cs2)cc1	0.86
Cc1cccc(NC(=O)c2ccccc2NC(=O)c2cccc(S(=O)(=O)N3CCCCCC3)c2)c1	0.99
Cc1ccc(OCCN2CCN(c3ncnc4scc(-c5ccccc5)c34)CC2)cc1	0.92
CCOCCCNC(=O)C1CCN(Cc2nc(-c3ccccc3F)oc2C)CC1	1
COC(=O)c1c[nH]n2c(NC3CCCCC3)c(-c3cccc(OC)c3)nc12	0.55
COc1cccc(CNC(=O)c2cnn3c(C)c(Cc4ccccc4C)c(C)nc23)c1	0.81
O=C(Nc1nc(-c2ccccn2)cs1)c1ccc(S(=O)(=O)N2CCCCC2)cc1	0*
COc1ccc(CN2C(=O)c3cccnc3C2Nc2cc(Cl)ccc2C)cc1 (stereo unspecified)	0.91
Cc1ccc(OCc2nc(C#N)c(N3CCC(C)CC3)o2)cc1	0.52
COc1ccc(Br)cc1CN(CCc1ccc2c(c1)OCO2)Cc1cccnc1	0.51
Oc1cccc(Nc2nnc(-c3ccc(Cl)cc3)c3ccccc23)c1	0.54
CCc1ccc2oc(-c3ccc(NC(=O)c4ccccc4)cc3)nc2c1	0.85
CCc1ccc2oc(-c3cccc(NC(=O)c4ccc(C)cc4)c3)nc2c1	1.1
COc1ccc(-n2nc3c(c2NC(=O)CC2CCCCC2)CSC3)cc1	0.95
O=C(c1cccc(Br)c1)N1CCc2c([nH]c3ccccc23)C1c1ccc(Cl)cc1 (stereo unspecified)	0.85
SMILES	CBX7 inh
COc1ccc(-n2nnc3c(=O)n(CC(=O)Nc4ccc(Cl)cc4)cnc32)cc1	0.92
COc1ccc(Nc2cc(C(=O)NCc3ccc(C)cc3)c3ccccc3n2)cc1	0.92
O=C(Cn1nnc(-c2ccccc2F)n1)Nc1cccc(F)c1	1.1
COc1ccccc1NCc1nc2ccccc2n1CCOc1ccc(Cl)cc1	0.59
CCOc1ccc2nc(N3CCC(C(=O)N4CCN(C)CC4)CC3)sc2c1	1
CCN(CC)c1cc(C)c2cc(NC(=O)C(C)Oc3ccc(Cl)cc3Cl)ccc2n1 (stereo unspecified)	1.5
CC(C)CC(=O)NC(c1cccs1)c1ccc2cccnc2c1O (stereo unspecified)	0.1*
CCOc1ccc(C2NCCc3c2[nH]c2ccccc32)cc1 (stereo unspecified)	0.72
Cc1ccc(Nc2c3c(nc4ccc(Cl)cc24)CCCC3)c(Cl)c1	0.84
COc1cccc(-c2nnc(SCC(=O)N3CCCCC3C)o2)c1 (stereo unspecified)	1
COc1ccccc1Nc1ncc(C(=O)NCCCN2CCN(C)CC2)c2ccccc12	1.4
CC1CCCCC1NS(=O)(=O)c1ccc2nc(-c3ccccc3)[nH]c2c1 (stereo unspecified)	0.96
CCc1nnc(NC(=O)c2ccc(S(=O)(=O)N(C)C3CCCCC3)cc2)o1	0.065*
COc1ccc(CNc2ccc3c(c2)ncn3C(C)(C)C)cc1	0.55
Brc1ccc(Nc2nc(-c3ccc(I)cc3)cs2)cc1	0.71
CCOc1ccc2nc(N3CCCC(C(=O)N4CCN(C)CC4)C3)sc2c1 (stereo unspecified)	0.38*
CC1=Nc2cc(C(=O)NCCCN3CCOCC3)ccc2Sc2ccc(Br)cc21	1
O=C(NCc1ccc(Cl)cc1)C1CCC(CNS(=O)(=O)c2cccc3cccnc23)CC1 (stereo unspecified)	1
O=C(CCc1nc(-c2ccccc2F)no1)N1CCCC1	1
Cc1c(Cl)cccc1Nc1nc(-c2ccccn2)cs1	0.47*
CCOc1cc(-c2nc(-c3ccccc3)c(-c3ccc(Br)cc3)[nH]2)ccc1O	0.62
COc1ccc(CCC(=O)Nc2ccc3nc(N4CCC(C)CC4)cc(C)c3c2)cc1	1.1
Cc1cccc(OCc2nc(C#N)c(NCCc3ccccc3)o2)c1	0.67
Cc1cccc(N2CCN(C(=O)CN3CC(c4ccccc4)CC3=O)CC2)c1C (stereo unspecified)	1
O=C(Nc1nnc(C2CC2)o1)c1ccc(S(=O)(=O)N2CCCc3ccccc32)cc1	0.69
SMILES	CBX7 inh
CCCOc1ccc(C(O)(CCN2CCCCC2)C2CCCCC2)cc1 (stereo unspecified)	0.95
CCCOc1ccc(C(=O)N(Cc2ccccc2)C2CCS(=O)(=O)C2)cc1 (stereo unspecified)	0.91
CCN(Cc1ccccc1)S(=O)(=O)c1ccc(C(=O)Nc2nnc(C3CC3)o2)cc1	0.71
COc1ccc(-c2nnc(NC(=O)c3ccc(S(=O)(=O)N4CC(C)OC(C)C4)cc3)o2)cc1 (stereo unspecified)	0.53
O=C(Nc1nc(-c2ccc(Cl)cc2)cs1)c1ccc2c(c1)OCO2	1.1
Cc1c(C(=O)NCc2ccccn2)oc2ccc(S(=O)(=O)N3CCC4(CC3)OCCO4)cc12	0.43*
CC1CCN(S(=O)(=O)c2ccc(C(=O)Nc3nnc(C4CC4)o3)cc2)CC1	0.74
O=C(C1=CCN(S(=O)(=O)c2ccc(F)cc2)CC1)N1CCN(c2ccccc2)CC1	1
COc1ccc(C(=O)NCc2nnc(SCC(=O)Nc3cc(C)on3)o2)cc1OC	0.96
CN1CC(=O)Nc2cc(C(=O)NCc3ccccc3)ccc21	1.1
O=C(NCCCn1ccnc1)C(O)(c1ccccc1)c1ccccc1	1
CC1CCCN(S(=O)(=O)c2ccc(C(=O)Nc3nnc(C4CC4)o3)cc2)C1 (stereo unspecified)	0.6
CCOc1ccc2nc(N3CCCC(C(=O)N4CCN(c5ncccn5)CC4)C3)sc2c1 (stereo unspecified)	0.94
Cc1cc(C)c(NC(=O)CSc2nccn2-c2cccc(Cl)c2)c(C)c1	0.88
CCCN1C(=O)C(O)(CC(=O)c2ccc(C(C)C)cc2)c2cc(Br)ccc21 (stereo unspecified)	0.14*
O=C(CCCN1Cc2ccccc2C1)Nc1c2c(nc3c1CCC3)CCCC2	1
CCCn1c(=O)c(C(=O)NC(C)c2ccccc2)c(O)c2ccccc21 (stereo unspecified)	0.28*
CCCc1cc(=O)n2[nH]cc(-c3cccc(Br)c3)c2n1	0.84
Cc1ccc(NC(=O)CCCN2C(=O)c3cccnc3C2=O)cc1F	1.2
Cc1cccc(-c2nnc(NC(=O)c3ccc(Cl)cc3)o2)c1	0.86
CCN1CCN(c2oc(COc3ccccc3)nc2C#N)CC1	0.95
CCOc1ccc(-c2nc(SCC(=O)Nc3ccc4c(c3)OCCO4)c(-c3ccc(OC)c(OC)c3)[nH]2)cc1	0.97
Oc1ccccc1-c1nc(-c2ccc(F)cc2)c(-c2ccc(F)cc2)[nH]1	0.7
CC(C)C(=O)NC(c1cccs1)c1cc(Cl)c2cccnc2c1O (stereo unspecified)	0.64
CCCOc1ccc(N2C(=O)CC(N3CCN(Cc4ccc(Cl)cc4)CC3)C2=O)cc1 (stereo unspecified)	1
O=C(c1ccc2c(c1)N(Cc1ccccc1)CCS2)N1CCN(c2ccccc2)CC1	0.55
c1ccc(-c2csc(Nc3ccc4c(c3)OCO4)n2)cc1	0.37*!

Compound activity (PubChem BioAssay)
